The list is not random: actives were taken first. Their share in the collection is about 8%.
HCMV antiviral: qHTS Assay for inhibitors of the human cytomegalovirus (HCMV); HFF cells, HCMV-luciferase reporter, 72 h; hits give low values; activity change, negative = inhibition, % at 57.5 µM; hit rate 4.5% among 410,000; AID 1259415, 2018; in the data active = activity change below about -60%; inconclusive = no clear call, values can overlap the other calls; inactive = above about -39%; note: % is set by controls: 0 for no effect and ±100 for the full control effect
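Screen run at 2 compound doses on HFFs infected with reporter HCMV, MOI 1 PFU/cell. Luciferase activity from cell lysates at 72 h post infection gave inhibition relative to buffer-only and Salinomycin wells.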
HCV inh: qHTS Assay for Inhibitors of Hepatitis C Virus (HCV). AID 651820, 2012. hit rate 3.4% among 340,000. Huh7.5.1 HCVcc-Cre infection, luciferase reporter, 44 h. Potency, µM (doses to about 41.8 µM), for inactives: top-dose activity change, negative = inhibition, hits mostly inhibitors; active = well fitted inhibition curve with a large enough effect; inconclusive = small, poorly fitted or top-dose-only effect, or another doubt; inactive = no such curve, though single readings can be large or run the other way; note: potency is the fitted concentration of half-maximal effect; % is set by controls: 0 for no effect and ±100 for the full control effect
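A cell-based infection assay in which seeded cells (1,000 per well) receive test compound after 4 h, are inoculated with HCVcc-Cre at approximately 0.5 moi, and are incubated 44 h before luminescence detection.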
MARV entry inh: qHTS for inhibitors of binding or entry into cells for Marburg Virus | Marburg virus pseudotyped entry inhibition, cell reporter | Potency, µM (doses to about 37.8 µM), for inactives: at the highest dose activity change, negative = inhibition, most hits filed as inhibitors | hit rate 1.8% among 300,000; calls by dose curve; tested in HEK293 cells; note: potency is the fitted concentration of half-maximal effect; % is set by controls: 0 for no effect and ±100 for the full control effect
FMDV inh: High Throughput Screening for Foot and Mouth Disease Virus Antivirals. FMDV antiviral cell-based qHTS. Potency, µM (highest dose often 57.9 µM), inactives show at the top dose activity change, negative = inhibition, actives largely listed as inhibitors. hit rate 1.2% among 410,000. AID 1159524, 2015; calls by dose curve; tested in HEK293T cells; note: read-out not given here; potency is the fitted concentration of half-maximal effect; % is set by controls: 0 for no effect and ±100 for the full control effect; nearly all actives have a fitted effect of over 45% in size
Lassa entry inh: qHTS for Inhibitors of binding or entry into cells for Lassa Virus; Lassa virus pseudotype entry inhibition, cell reporter; Potency, µM (highest dose often 37.9 µM), for inactives: at the top dose activity change, negative = inhibition, usual class: inhibitors; hit rate 1.2% among 300,000; AID 540256, 2011; calls by dose curve; tested in HEK293 cells; note: potency is the fitted concentration of half-maximal effect; % is set by controls: 0 for no effect and ±100 for the full control effect; nearly all actives have a fitted effect of over 50% in size
SARS PLpro yeast: qHTS of Yeast-based Assay for SARS-CoV PLP. S. cerevisiae expressing SARS-CoV PLpro, growth rescue. Potency, µM (top dose mostly 32.9 µM), for inactives: top-dose activity, positive = growth rescue, usual class: activators. hit rate 0.19% among 330,000; calls by dose curve; note: potency is the fitted concentration of half-maximal effect; 0% is about no effect; nearly all actives have a fitted effect of over 55% in size
Active calls of the source: *; ? = inconclusive; . = no result shown; [ ] = remark or other dose.

SMILES	HCMV antiviral	HCV inh	MARV entry inh	FMDV inh	Lassa entry inh	SARS PLpro yeast
Cc1nc2c(OCc3ccc(F)cc3)cccn2c1N(C)C(=O)CCC1CCCC1	24	.	.	?	.	.
Cc1ccc(C(=O)Nc2cccc(-c3nc(CNC(=O)[C@@H]4C[C@@H](C)NC(=S)N4)c(C)o3)c2)s1	.	.	.	29%	.	.
Nc1c(C(=O)Nc2ccc(Cl)cc2)sc2nc3c(cc12)N1CCC3CC1	-86*	.	0%[46.1 µM]	?	?	.
CCOc1ccc(C(=O)c2ccccc2C(=O)O)cc1OCC	-21	27%	0%[46.1 µM]	-12%	10%[46.1 µM]	0%
Cc1ccc(NC(=O)N/C=C/c2ccco2)cc1C	-108*	0%	4%	6%	-1%	4%
COc1ccc(C(=O)NNC(=O)c2cccc(S(=O)(=O)N3CCOCC3)c2)cc1	20	0%	22%[46.1 µM]	-2%	-14%[46.1 µM]	-5%
CCOC(=O)c1ccc(N2C(=O)c3n[nH]c(-c4cccs4)c3C2c2ccc(O)c(OC)c2)cc1 (stereo not given)	-74*	.	?	-28%	?	.
COc1cccc(-c2ccc(NC(=O)C3CCCN(Cc4cnn(C(C)C)c4)C3)cc2)c1 (stereo not given)	-108*	11µM*	?	?	?	?
C=CCNc1nc(-c2ccc([N+](=O)[O-])cc2)cs1	-69*	?	?	-3%	-1%	-31%
O=C1N/C(=C/c2ccc(N3CCOCC3)o2)C(=O)N1c1cccc(Cl)c1	-100*	?	?	-17%	-30%	0%
CN1CCN(c2ncc3nc(-c4cccc(C#N)c4)c(=O)n(Cc4ccc(F)cc4)c3n2)CC1	.	.	.	-11%	.	.
NC1=NC(=Nc2ccc(Br)cc2)c2ccccc21	-61*	?	7.1µM*	4%	?	0%
Cc1ccc(O)c(NC(=S)NC(=O)/C=C/c2ccco2)c1	-11	-5%	?	17%	?	-1%
COC(=O)[C@@H]1CC[C@H](C)[C@@H](c2ccc(C)cc2)N1C(=O)c1ccc(C=NOC[C@@H](O)[C@H]2O[C@@H]3OC(C)(C)O[C@H]3[C@@H]2O)cc1	.	.	28%[14.2 µM]	.	10%[14.3 µM]	.
Cc1cc(C)nc(N2CCC(C(=O)NCCc3ccc(F)cc3)CC2)n1	-16	7%	?	-18%	2%	-7%
COC(=O)C(c1ccccc1)(c1cn(C)c2ccccc12)C(Nc1ccccc1)c1ccccc1 (stereo not given)	-24	.	.	.	.	.
COc1ccccc1N1CCN(C(=O)COc2cc(C)cc3oc(=O)cc(C)c23)CC1	9	8.9µM*	.	?	.	5%
O=C(C1COc2ccccc2O1)N1CCN(c2ccc(F)cc2)CC1 (stereo not given)	6	5%	13%	.	?	-9%
O=C(c1ccccc1)N1CC(=O)N2[C@H](CO)[C@@H](c3ccc(Br)cc3)[C@@H]2C1	-28	.	.	.	.	.
Cc1ccc(-c2n[nH]c(=S)c3ccccc23)cc1S(=O)(=O)NCC1CCCO1 (stereo not given)	-63*	?	-17%[46.1 µM]	-8%	9%[46.1 µM]	1%
Fc1ccc(Nc2nc(N3CCOCC3)c3ccccc3n2)cc1	-7	-4%	16µM*	?	?	-6%
Cn1c(=O)c2c(ncn2CC(COCc2ccc(Cl)cc2)OCc2ccc(Cl)cc2)n(C)c1=O (stereo not given)	-12	?	7.9µM*	?	?	-18%
COc1ccc2c(c1)CO[C@H]([C@H](O)CO)[C@H]2C=Cc1ccccc1	.	.	-6%[14.2 µM]	.	?	.
CCc1ccc(CNC(=O)CCCN2C(=O)CCn3nc(-c4cccn4C)cc32)cc1	-9	.	.	-13%	22%[46.1 µM]	.
CCOc1ccc(/C=C/C(O)=C2/C(=O)N(C)C3(C)CC2c2ccccc2O3)cc1OC (stereo not given)	-98*	?	?	?	3.5µM*	0%
SMILES	HCMV antiviral	HCV inh	MARV entry inh	FMDV inh	Lassa entry inh	SARS PLpro yeast
c1ccc(-c2cccc(N3CC[C@@]4(CCCNC4)C3)c2)cc1	.	.	.	-10%	.	.
CCOC(=O)C1(Cc2cccc(Cl)c2)CCCN(C(=O)c2cccc(C)n2)C1 (stereo not given)	1	18µM*	7.1µM*	-14%	?	0%
COc1ccc(-c2cn3c(C)c(C(=O)N4CCN(c5ccc(F)cc5)CC4)sc3n2)cc1	36	-7%	-1%	6%	.	3%
COc1ccc(S(=O)(=O)N(CC(=O)NCc2ccccc2)c2ccc(C)cc2)cc1OC	-105*	.	.	18µM*	26%[46.1 µM]	.
CCc1ccccc1NC(=O)CN1CCN(C(=O)CNC(=O)c2ccc(-c3ccccc3)cc2)CC1	-35	11µM*	.	?	.	-13%
O=C(CNC(=O)c1ccc(S(=O)(=O)N2CCCC2)cc1)N/N=C/c1ccc(Cl)cc1	12	-7%	-14%	-1%	-5%	-7%
CCSc1nnc(NC(=O)NC(C)(C(F)(F)F)C(F)(F)F)s1	-67*	-14%	?	-15%	?	-15%
O=C(Nc1ccc(N2CCOCC2)cc1)c1cccc(S(=O)(=O)N2CCCC2)c1	.	6.3µM*	0%	-29%	0%	4%
CCCN1C(=O)C2(c3ccccc31)c1c(oc3ccc(C)cc3c1=O)C(=O)N2CCOC (stereo not given)	9	.	14%[46.1 µM]	-18%	-15%[46.1 µM]	.
COC(=O)c1c[nH]c2c1-c1cc(C(=O)OCc3ccccc3)n(S(=O)(=O)c3ccc(C)cc3)c1C(=O)C2=O	112	?	-16%	7.9µM*	?	.
O=[N+]([O-])c1ccc(NS(=O)(=O)c2ccc(Cl)c(Cl)c2)cc1	-64*	.	.	10%	.	.
COC(=O)N1C2CC(=O)O[C@H]3c4cc5c(cc4[C@]1(C)[C@@]3(Br)c1ccccc12)OCO5	.	.	8%[14.2 µM]	.	.	.
COc1ccccc1C(=O)NC(=S)/C=C1/N(C)c2ccccc2C1(C)C	-92*	?	14µM*	?	?	-4%
NC(=O)COc1ccccc1	12	-1%	.	-8%	.	1%
O=C(Oc1ccccc1)c1cc2ccccc2oc1=O	-30	-7%	18%[46.1 µM]	6%	?	1%
CCCn1c2ccccc2c2cnn(CC(=O)NCc3ccc(OC)cc3)c(=O)c21	-38	.	.	-7%	-1%[46.1 µM]	.
COc1ccccc1C1CC(=O)Nc2cc3c(cc21)OCCO3 (stereo not given)	-85*	?	2.1µM*	?	?	6%
O=C(c1cccc(S(=O)(=O)N2CCN(c3ccc(F)cc3)CC2)c1)N1CCCC(C(F)(F)F)C1 (stereo not given)	-61*	?	7.9µM*	?	?	-4%
Cc1ccccc1N(CC(=O)NC1CCCC1)C(=O)c1oc(C(C)(C)C)cc1C	.	?	?	.	?	2%
COc1cc2c(cc1O)C(Cc1ccc(O)cc1)NCC2 (stereo not given)	-11	-2%	13%	-12%	-15%	6%
Cc1cccc(N2C(=O)N(CC(=O)C(C)(C)C)c3ccccc3S2(=O)=O)c1C	1	.	.	-27%	-15%[46.1 µM]	.
CN1/C(=C/C(=O)CSc2ccccc2C(=O)O)C(C)(C)c2ccccc21	20	12%	.	0%	.	8%
CCOc1ccc(N2CC(C(=O)Nc3ccc(F)cc3F)CC2=O)cc1 (stereo not given)	-102*	9%	?	47%	-3%	0%
CC(C)OC(=O)OCOP(=O)(CO[C@H](C)Cn1cnc2c(N)ncnc21)OCOC(=O)OC(C)C	-17	.	.	.	.	.

Bioassay records (PubChem)
